Results taken from the supplement of paper PMC8975748.
Structures can show the parent of a compound that is named as a salt.

System: Saccharomyces cerevisiae BY4741 SeMeCo community
Experiment: z-score of subpopulation abundance vs DMSO median, subpopulation auxotrophic for U; higher = larger share of this subpopulation than in DMSO controls
Settings: 10 µM; 24 h; SM minimal medium; subpopulation (auxotrophy): U
Procedure: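 Fluorescent four-plasmid SeMeCo (self-establishing metabolically cooperating S. cerevisiae BY4741 community; plasmids pH-mRuby2, pL-mWasabi, pU-eCFP, pM-TagRFP657) was grown 24 h in minimal SM medium with each Selleck FDA-approved drug at 10 µM in 384-well plates. Cells were fixed and imaged by high-content confocal microscopy. For each auxotrophic subpopulation (and the prototroph), a z-score gives the deviation from the DMSO vehicle-control population median.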

| Structure (SMILES) | z-score of subpopulation abundance |
| --- | --- |
| c1ccc2[nH]c(-c3cscn3)nc2c1 [Thiabendazole] | -0.7 |
| CN[C@H]1C(=O)N[C@@H]2Cc3ccc(cc3)Oc3cc4cc(c3O[C@@H]3O[C@H](C(=O)O)[C@@H](O)[C@H](O)[C@H]3NC(=O)CCCCCCCCC(C)C)Oc3ccc(cc3Cl)[C@@H](O)[C@@H]3NC(=O)[C@H](NC(=O)[C@@H]4NC(=O)[C@@H](NC2=O)c2cc(cc(O)c2Cl)Oc2cc1ccc2O)c1ccc(O)c(c1)-c1c(O[C@H]2O[C@H](CO)[C@@H](O)[C@H](O)[C@@H]2O)cc(O)cc1[C@@H](C(=O)NCCCN(C)C)NC3=O [Dalbavancin] | 1.53 |
| O=C(c1ccc(F)cc1)C1CCN(CCn2c(=O)[nH]c3ccccc3c2=O)CC1 [Ketanserin] | 0.03 |
| Cn1c(=O)c2[nH]cnc2n(C)c1=O [Aminophylline] | 0.26 |
| C[C@H]1O[C@@H](O[C@H]2[C@@H](O)C[C@H](O[C@H]3[C@@H](O)C[C@H](O[C@H]4CC[C@@]5(C)[C@H](CC[C@@H]6[C@@H]5C[C@@H](O)[C@]5(C)[C@@H](C7=CC(=O)OC7)CC[C@]65O)C4)O[C@@H]3C)O[C@@H]2C)C[C@H](O)[C@@H]1O [Digoxin] | 0.17 |
| CCN1CCN(C(=O)N[C@@H](C(=O)N[C@@H]2C(=O)N3[C@@H]2SC(C)(C)[C@@H]3C(=O)O)c2ccccc2)C(=O)C1=O [Piperacillin Sodium] | -0.72 |
| CC1(C)[C@H](C(=O)O)N2C(=O)C[C@H]2S1(=O)=O [Sulbactam] | -0.63 |
| Nc1nc2[nH]cc(CCc3ccc(C(=O)N[C@@H](CCC(=O)O)C(=O)O)cc3)c2c(=O)[nH]1 [Pemetrexed Disodium Hydrate] | -1.03 |
| Cc1cc(NS(=O)(=O)c2ccc(N)cc2)no1 [Sulfamethoxazole] | -0.2 |
| O=c1c(-c2ccc(O)cc2)coc2c([C@@H]3O[C@H](CO)[C@@H](O)[C@H](O)[C@H]3O)c(O)ccc12 [Puerarin] | 0.36 |
| Cc1c[nH]c(=O)[nH]c1=O [Thymine] | 0.76 |
| CCCCCCCCCCCC(=O)O [Lauric Acid] | 0.57 |
| COc1ccc(-c2nc3cc(C4=NNC(=O)CC4C)ccc3[nH]2)cc1 (stereo not given) [Pimobendan] | -0.84 |
| CCC[C@@H]1C[C@@H](C(=O)N[C@@H]([C@H]2O[C@H](SC)[C@H](O)[C@@H](O)[C@H]2O)[C@H](C)Cl)N(C)C1 [Clindamycin HCl] | -0.42 |
| COc1ncnc(NS(=O)(=O)c2ccc(N)cc2)c1OC [Sulfadoxine] | 1.05 |
| CCOc1cc(NC(C)=O)ccc1C(=O)OC [Ethopabate] | -0.35 |
| Nc1nnc(-c2cccc(Cl)c2Cl)c(N)n1 [Lamotrigine] | -0.91 |
| CCCCOc1ccc(C(=O)CCN2CCCCC2)cc1 [Dyclonine HCl] | -0.57 |
| C[C@](N)(Cc1ccc(O)c(O)c1)C(=O)O [Methyldopa] | -0.29 |
| CCOC(=O)c1ccc(N)cc1 [Benzocaine] | -1.34 |

| Structure (SMILES) | z-score of subpopulation abundance |
| --- | --- |
| C=C[C@H]1CN2CC[C@H]1C[C@@H]2[C@@H](O)c1ccnc2ccc(OC)cc12 [Quinidine sulfate] | -1.29 |
| O=C(O)c1cn(C2CC2)c2cc(N3CCNCC3)c(F)cc2c1=O [Ciprofloxacin hydrochloride hydrate] | 0.96 |
| CN(C/C=C/C#CC(C)(C)C)Cc1cccc2ccccc12 [Terbinafine HCl] | 1.03 |
| Cn1cc(C(=O)[C@@H]2CCc3[nH]cnc3C2)c2ccccc21 [Ramosetron Hydrochloride] | 0.51 |
| Cc1ccc(O)c([C@H](CCN(C(C)C)C(C)C)c2ccccc2)c1 [Tolterodine tartrate] | -0.01 |
| CO/N=C(/C(=O)N[C@@H]1C(=O)N2C(C(=O)OCOC(=O)C(C)(C)C)=C(C)CS[C@H]12)c1csc(N)n1 [Cefetamet pivoxil hydrochloride] | 0.3 |
| C[N+]1(C)[C@@H]2C[C@@H](OC(=O)C(O)(c3cccs3)c3cccs3)C[C@H]1[C@@H]1O[C@@H]12 [Tiotropium Bromide hydrate] | 0.36 |
| C#C[C@]1(O)CC[C@H]2[C@@H]3CCC4=Cc5oncc5C[C@]4(C)[C@H]3CC[C@@]21C [Danazol] | 0.53 |
| COc1ccc(Cl)cc1C(=O)NCCc1ccc(S(=O)(=O)NC(=O)NC2CCCCC2)cc1 [Glyburide (Glibenclamide)] | -0.59 |
| C[n+]1ccccc1/C=N/O [Pralidoxime chloride] | 1.25 |
| CC[C@H](Nc1ncnc2[nH]cnc12)c1nc2cccc(F)c2c(=O)n1-c1ccccc1 [Idelalisib (CAL-101, GS-1101)] | 1.09 |
| CN1[C@@H]2CC[C@H]1C[C@@H](OC(c1ccccc1)c1ccccc1)C2 [Benztropine mesylate] | -0.32 |
| C[C@]1(COc2ccc(N3CCC(Oc4ccc(OC(F)(F)F)cc4)CC3)cc2)Cn2cc([N+](=O)[O-])nc2O1 [Delamanid] | -0.77 |
| O=C1CCc2cc(OCCCCc3nnnn3C3CCCCC3)ccc2N1 [Cilostazol] | -0.86 |
| CO/N=C(\C(=O)N[C@@H]1C(=O)N2C(C(=O)O)=C(Cn3ccc(=N)n3CCO)CS[C@H]12)c1csc(N)n1 [Cefoselis Sulfate] | 0.03 |
| NC(=O)C(c1ccccc1)(c1ccccc1)[C@@H]1CCN(CCc2ccc3c(c2)CCO3)C1 [Darifenacin HBr] | 0.01 |
| CCN(CC)CCNC(=O)c1cc(Cl)c(N)cc1OC [Metoclopramide] | 1.49 |
| CCN[C@@H]1C[C@H](N)[C@@H](O[C@H]2OC(CN)=CC[C@H]2N)[C@H](O)[C@H]1O[C@H]1OC[C@](C)(O)[C@H](NC)[C@H]1O [Netilmicin Sulfate] | 0.67 |
| CCC1(c2ccccc2)C(=O)NCNC1=O [Primidone] | -0.16 |
| CCN1CCCC1CNC(=O)c1cc(S(N)(=O)=O)ccc1OC (stereo not given) [Sulpiride] | -0.56 |
